This is an account of results in PubChem BioAssay AID651965 (National Center for Advancing Translational Sciences (NCATS), 2013).

Hit rate of the full screen: of about 340,000 compounds, about 6,400 (1.9%) were called active. Roughly 4% stayed inconclusive and do not appear here. Calls come from the whole dose curve; as a rule, active = well fitted falling curve with a large enough effect; inconclusive = small, poorly fitted or top-dose-only effect; inactive = no such curve, though single readings can be large or run the other way. What follows is part of a selection rich in actives, with near analogues and random picks from the rest. A call without a number means that no potency is given here.
Potency is the fitted concentration of half-maximal effect.

For the test, the target named is ATP-dependent Clp protease proteolytic subunit (Bacillus subtilis (strain 168)) (UniProt P80244). In words: qHTS Assay for Activators of ClpP. Note: the source files actives as falling curves though it sought activators and does not explain the sign; nearly all actives have a fitted effect of over 65% in size. The note with it: purified B. subtilis ClpP, FRET peptide cleavage, 20 min; series mostly up to 57.5 µM. The method, boiled down: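 Buffer: 100 mM Tris/HCl pH8, 100 mM KCl, 0.05% low protease BSA, 2.5% glycerol, 0.01% Tween-20. ClpP 10 microg/mL final; 20 min RT; delta FRET normalized to ADEP and DMSO controls.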
On the technique in general: qHTS replaces the single test concentration by a dilution series.
Turning to `Cc1ccc(-c2nc3c(Cl)cc(C(F)(F)F)cn3c2Cc2cccc(Cl)c2)cc1`, the Potency result is “inactive”.
For `COc1cc(C(O)c2nc(-c3cnn(C)c3)cs2)ccc1F` (centres undefined), the Potency result is “inactive”.
With `COC(=O)[C@]12CCCCC=C1N(CCC1=CCCCC1)C(=O)[C@H](CC(=O)NCC1CCCCC1)C2` the entry was “inactive”; with `CCc1ccc(OC2(C)CCN(CCOc3ccc(C)cc3)C2)cc1` (centres undefined), “inactive”.
Consider `COCCNC(=O)CSc1nc(-c2ccccc2)[nH]c1-c1ccc(C)cc1`, for which the Potency is 31.6 µM (active).
On to `CCCC(=O)Nc1ccc2oc(-c3ccc(O)c(Br)c3)nc2c1`, for which the Potency result is “inactive”.
For `CCc1cc(C(N)=O)c(NC(=O)c2ccc(OC)cc2)s1`, the Potency entry was “inactive”.
Consider `CSc1ncnc2c1ncn2CCCNCC1CCCCC1`, for which the Potency result is “inactive”.
In the case of `Cc1cccnc1C(NC(=O)C1CCN(Cc2ccc(Cl)c(Cl)c2)CC1)c1ccc(Cl)cc1` (centres undefined), the Potency result is “inactive”.
To `CS(=O)c1ccc(/C=C2\C=Cc3ccccc32)cc1` (centres undefined) belongs “inactive”; to `O=C(COC(=O)c1ccccc1OCCOc1ccccc1)Nc1cccc(Br)c1`, “inactive”; to `CCOc1ccc(CCNC(=O)c2ccc3c(c2)sc2nc(-c4ccc(F)cc4)cn23)cc1OCC`, 25.1 µM (active).
`CCN(Cc1ccncc1)C(=S)Nc1ccccc1C`: the Potency entry was “inactive”.
With `Cc1ccc(NC(=S)N(CCN(C)C)Cc2cccs2)cc1C`, the Potency result is “inactive”.
`COc1cc(NC(=O)c2cc(-c3ccc(F)cc3OC(C)C)n[nH]2)cc(OC)c1OC`: the Potency entry was “inactive”.
As for `Cc1ccc(NC(=O)c2ccco2)cc1`, the Potency entry was “inactive”.
In the case of `c1ccc(Cn2nnc3c(N4CCCCC4)ncnc32)cc1`, the Potency entry was “inactive”.
In the case of `N#Cc1ccc[n+](CC(=O)c2ccc(F)cc2)c1`, the Potency entry is “inactive”.
On to `O=C(COc1coc(CN2CCN(c3ccccc3)CC2)cc1=O)Nc1ccccc1F`, for which the Potency entry is “inactive”.
With `CCC(C)(C)NC(=O)/C=C/c1cc(OC)c(OC)c(S(=O)(=O)N2CCc3ccccc32)c1` the entry was “inactive”; with `Nc1ccc2nn(-c3ccc(Cl)cc3)nc2c1`, “inactive”.
As for `CC1(C(=O)NCc2ccc(F)c(F)c2)Cc2c(-c3ccc4c(c3)OCO4)ccnc2O1` (centres undefined), the Potency entry is “inactive”.
With `CCCCN(CCCNC(=O)c1cc(Nc2ccccc2OC)nc2ccccc12)c1ccccc1` the figure was 17.8 µM (active); with `CC(C)(C)c1ccc(OCC(=O)N2CCC(c3nc4ccccc4s3)CC2)cc1`, “inactive”; with `C=CCNC(=O)c1ccc2nc(-c3ccco3)c(-c3ccco3)nc2c1`, “inactive”.
Regarding `O=C(NCc1cccnc1)c1cn(-c2ccccc2)nc1-c1cccs1`, the Potency result was “inactive”.
Turning to `CCCCc1ccc(S(=O)(=O)NC(=O)C2(C)CCN2C(=O)c2ccccc2)cc1` (centres undefined), the Potency entry is “inactive”.
Consider `COc1ccc(-c2ccc3[nH]c4c(c3c2)CCN2C[C@H]3[C@H](C)ON(C)[C@H]3C[C@@H]42)cc1`, for which the Potency entry is “inactive”.
To `CCOC(=O)c1sc(C)c2c1NC(C)(c1cccc3ccccc13)NC2=O` (centres undefined) belongs 28.2 µM (active); to `O=C1NC[C@H](CCCCN2C[C@H](Cc3ccc(O)cc3)N(CC3CCCCC3)C(=O)C2=O)N(CCc2ccccc2)C1=O`, “inactive”.
On to `CCc1nc2ccc(C(=O)N(C)Cc3ccco3)cn2c1N(C)C(=O)Cc1ccccc1`, for which the Potency result is “inactive”.
Turning to `Cc1nn(Cc2ccccc2)c(Cl)c1C(=O)OC1CCOC1=O` (centres undefined), the Potency entry is “inactive”.
For the compound `CN1CCN(S(=O)(=O)c2ccc(N3CCN(c4ccccc4O)CC3)c([N+](=O)[O-])c2)CC1`, the Potency result was “inactive”.
As for `Cc1c(C(=O)CN2CCOCC2)[nH]c2ccccc12`, the Potency result was “inactive”.
`OC(c1nnc(-c2ccccc2)o1)c1cccs1` (centres undefined): the Potency result is “inactive”.
With `COc1ccccc1/C=C/C(=O)NC(=S)N1CCOCC1` the entry was “inactive”; with `O=C(COC(=O)c1ccc(F)cc1)Nc1ccc2c(c1)OCO2`, “inactive”.
To `CCOCCCNC(=O)c1cn(CC(C)C)c(=O)c2c1c1ccccc1n2C` belongs 39.8 µM (active); to `COc1cccc(CNC(=O)c2cccnc2Sc2ccc(Cl)cc2)c1`, “inactive”.
With `COc1ccc(CC(=O)Nc2ccc(-c3nnc(-c4ccccc4)o3)cc2)cc1` the figure was 7.08 µM (active); with `Cc1ccc(S(=O)(=O)N2CCC(C)CC2)cc1C(=O)NCc1ccccn1`, “inactive”.
Take `COc1cc2nc(Cl)nc(NC3CC3)c2cc1OC`: the Potency entry is “inactive”.
Take `COc1ccc(C(=O)N2CCCCC2c2cc(C(=O)Nc3ccccc3)no2)cc1` (centres undefined): the Potency entry was “inactive”.
As to `COc1ccc(Cl)cc1NC(=O)NCC1CCN(Cc2ccccc2F)CC1`, the Potency result was “inactive”.
Consider `COc1ccc(Cn2ccn(CC(=O)Nc3cc(C)ccc3C)c(=O)c2=O)cc1`, for which the Potency result was “inactive”.
As to `CCOc1ccc(-c2cc3nc(C4CCN(C(=O)OC(C)(C)C)CC4)c(C(=O)Nc4cccc(CC)c4)cn3n2)cc1`, the Potency result is “inactive”.
Take `Cc1nn(-c2ccccc2)c2c1C(c1ccc(F)cc1)C(C#N)=C(N)O2` (centres undefined): the Potency entry is “inactive”.
`COc1ccc(N2C(=O)c3cccc4cccc(c34)C2=O)nn1`: the Potency was 15.8 µM (active).
With `O=C(NCc1ccc(F)cc1)c1cc(C2CCCCN2C(=O)C2CCCCC2)on1` (centres undefined) the entry was “inactive”; with `O=C(C1CC(=O)N(c2ccc(Br)cc2)C1)N1CCCC1` (centres undefined), “inactive”; with `Cc1ccc([C@@H]2CC(=O)[C@@H]3CN(S(=O)(=O)c4ccc(C)cc4)[C@H](c4ccccc4F)C[C@@H]3N2S(=O)(=O)c2ccc(Cl)cc2)cc1`, “inactive”.
With `Cc1cc(C)n2c(NCc3ccccc3)c(CC(C)C)nc2n1` the entry was “inactive”; with `O=[N+]([O-])c1ccc(N/N=C2/CCCCC2c2ccccn2)c([N+](=O)[O-])c1` (centres undefined), “inactive”; with `CC(c1ccco1)N(C(=O)COc1ccccc1[N+](=O)[O-])c1ccccn1` (centres undefined), 15.8 µM (active).
For `Fc1ccc(CSc2nc(NCc3ccccc3)c3ccccc3n2)cc1`, the Potency result is “inactive”.
In the case of `O=C(c1cc(C(=O)N2CCN(c3ccc(F)cc3)CC2)cc([N+](=O)[O-])c1)N1CCN(c2ccc(F)cc2)CC1`, the Potency entry is “inactive”.
Turning to `CCc1ccccc1OCCSc1nc(-c2cccs2)nc2cc(=O)[nH]n12`, the Potency entry is “inactive”.
Consider `COc1ccc(Cn2c(C)c(C)c(C#N)c2NC(=O)Nc2ccc(F)cc2)cc1`, for which the Potency entry is “inactive”.
Turning to `Brc1ccc2nc(-c3ccccc3)c(Cc3ccccc3)n2c1`, the Potency result is “inactive”.
As to `O=C(Nc1ccc2nc(SCC(=O)N3CCCc4ccccc43)sc2c1)c1ccc(F)cc1`, the Potency is 28.2 µM (active).
As for `O=[N+]([O-])c1cc(C(F)(F)F)ccc1NN=C1CCCC1`, the Potency is 31.6 µM (active).
With `CN(C)c1ccc(/C=C2\C=Cc3ccccc32)cc1Br` the entry was “inactive”; with `COC(=O)[C@]12CCCCC=C1N(Cc1ccc(Cl)cc1Cl)C(=O)[C@H](CC(=O)NCc1cccc3ccccc13)C2`, “inactive”.
For `CCOc1ccc(-c2nnc(-c3ccco3)o2)cc1`, the Potency is 8.91 µM (active).
For the compound `O=C(COc1ccccc1C(=O)Nc1ccccc1)Nc1cccc(F)c1`, the Potency result is “inactive”.
With `CCCn1c(=N)c(C(=O)NCc2ccccc2)cc2c(=O)n3cccc(C)c3nc21`, the Potency entry is “inactive”.
Consider `Cc1cccc(NC(=O)COC(=O)c2ccccc2OCc2cccc(Br)c2)c1`, for which the Potency entry is “inactive”.
As for `Cc1ccc(F)c(S(=O)(=O)NC(=O)C2(C)CCN2C(=O)c2ccco2)c1` (centres undefined), the Potency result is “inactive”.
With `CN(Cc1ccccc1)C(=O)[C@@H]1CCCN1C(=O)[C@@H]1CCCN1C(=O)c1c(F)cccc1F` the entry was “inactive”; with `O=C(NCCCO)/C(=C\C=C\c1ccccc1)NC(=O)c1ccccc1Cl`, 28.2 µM (active).
For the compound `CC1(C)C=Cc2c(ccc(C(=O)/C=C/c3ccccc3)c2O)O1`, the Potency result is “inactive”.
As for `CC(=O)c1ccc[n+](C(C)CCC(C)[n+]2cccc(C(C)=O)c2)c1` (centres undefined), the Potency entry was “inactive”.
In the case of `CCOC(=O)c1c(C)c(C(=O)NCCc2ccc(S(N)(=O)=O)cc2)c(C)n1CC`, the Potency result was “inactive”.
With `COc1ccc(CCNC(=O)COc2ccc3c(c2)OCO3)cc1` the entry was “inactive”; with `Cc1nccn1-c1ccc(NC(=O)[C@H]2O[C@@H](n3cnc4c(N)ncnc43)[C@H](O)[C@@H]2O)cc1`, “inactive”.
With `COc1cccc(C(O)c2nc(-c3ccc(C)c(C)c3)cs2)c1` (centres undefined) the entry was “inactive”; with `CCCC(=O)Nc1cc(OCC)c(NC(=O)NC2CCCCC2)cc1OCC`, “inactive”; with `CSc1ccccc1-c1nnc(-c2ccc(Cl)cc2)o1`, 31.6 µM (active).
Regarding `FC(F)(F)c1cccc(-c2nc3ccccc3n2C(c2ccccc2)c2nc3ccccc3[nH]2)c1` (centres undefined), the Potency entry was “inactive”.
Turning to `COc1ccc(OCCn2ccnc2C)cc1`, the Potency is 3.16 µM (active).
Take `Cc1cccc(C)c1NC(=O)CN1CCN(c2ccc(F)cc2)CC1`: the Potency result was “inactive”.
For `Cn1c(=NC(=O)CSCC(=O)N2CCCCC2)sc2ccccc21`, the Potency is 35.5 µM (active).
To `COc1ccc(C(=O)C(OP(=O)(OC)OC)c2ccccc2OC)cc1` (centres undefined) belongs “inactive”.
To `O=C(Nc1ccn(Cc2ccccc2)n1)c1n[nH]c([N+](=O)[O-])c1Cl` belongs 22.4 µM (active); to `COc1cc(OC)c(OC)cc1/C=C1\C=Cc2ccccc21`, “inactive”.
As to `COc1ccc(OCCCn2c(C)nc3cc(C)c(C)cc32)cc1`, the Potency result was “inactive”.
As to `Cc1c(-c2cccc(NC(=O)C(C)(C)C)c2)nc2ncccn12`, the Potency result was “inactive”.
Take `COc1ccc2oc(=O)c(C(=O)NCc3ccccn3)cc2c1`: the Potency was 10 µM (active).
With `CCCS(=O)(=O)NC(=O)C1(C)CCCN(C(=O)c2ccnc(Cl)c2)C1` (centres undefined) the entry was “inactive”; with `COC(=O)[C@]12CCCCC=C1N(Cc1cccc3ccccc13)C(=O)[C@H](CC(=O)N1CCOCC1)C2`, “inactive”; with `Cc1cccc(C)c1NC(=O)C(c1cccc2ccccc12)n1c(=O)c(-c2ccco2)nc2ccccc21` (centres undefined), “inactive”.
For `COc1ccc(/C=C/c2ccnc3ccccc23)cc1OC`, the Potency entry was “inactive”.
On to `Cc1ccc(Cn2c(C)c3cnn(CC(=O)NCCN4CCOCC4)c(=O)c3c2C)cc1`, for which the Potency entry was “inactive”.
With `O=C(Nc1cc(C(F)(F)F)ccc1Cl)c1nc2ccccc2nc1N1CCCCC1` the entry was “inactive”.
`Cc1ccc(S(=O)(=O)N[C@H]2CCC[C@@H]2O)cc1`: the Potency entry is “inactive”.
For the compound `CN(CCO)C(=O)c1nc[nH]c1C(=O)N(C)Cc1ccccc1`, the Potency result was “inactive”.
To `CCOc1cc(-c2cc(-c3ccc(OC)cc3)nc(N)c2C#N)ccc1O` belongs “inactive”; to `Cc1nc2ccccc2cc1O`, 3.55 µM (active).
For `O=C(Nc1ccc(-c2nc3cc(NC(=O)c4ccccc4Cl)ccc3o2)cc1)c1ccccc1Cl`, the Potency entry was “inactive”.
